The panel holds about 83,000 compounds, 20% with a hit somewhere; the sample as a whole holds those more often.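 Note: values are percent growth. 100 is the growth of untreated cells, values between 100 and 0 indicate rising inhibition; between -100 and 0 indicates cell death.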 Values without a mark were called inactive. Active and inactive are the calls of the source. Rule for the calls: active = growth percent below 10; inactive = the rest.

Some test systems named below: NCI-H23 lung; NCI-H226 lung; NCI-H322M lung; HOP-62 NSCLC; NCI-H460 lung; HOP-92 NSCLC; A549/ATCC NSCLC; 786-0 renal; COLO 205 colon; DU-145 prostate; K-562 leukemia; MDA-MB-231 breast; RXF 393 renal; SF-268 CNS; SF-295 CNS; SF-539 CNS; UACC-257 melanoma; M14 melanoma; MALME-3M melanoma.
What all share (assay): NCI-60 one-dose screen, 48 h (100 = growth as untreated, 0 = no growth, -100 = all killed)
Holding throughout (conditions): 10 µM unless noted

In the case of `COc1ccc(/C=C2/SC(=Nc3c(C)nn(-c4ccccc4)c3N)NC2=O)cc1`, the growth in the experiment on NCI-H23 lung is 38.3%; in the experiment on NCI-H226 lung it was 51.1%; in the experiment on NCI-H322M lung, 39.1%; in the experiment with HOP-62 NSCLC, 53%; with NCI-H460 lung, 17.7%; with HOP-92 NSCLC, 53.7%. The growth in the experiment with A549/ATCC NSCLC is 32.4%; in the experiment with 786-0 renal, 40.5%; in the experiment on COLO 205 colon it was 43.7%; with DU-145 prostate, 43.6%; in the experiment on K-562 leukemia, 15.2%; in the experiment with MDA-MB-231 breast it was 66.3%. The growth is 83.6% in the experiment on RXF 393 renal; 58.8% in the experiment on SF-268 CNS; 8.06% (active) in the experiment with SF-295 CNS; 23.6% in the experiment on SF-539 CNS; 59% in the experiment with UACC-257 melanoma; 17.2% in the experiment on M14 melanoma.

Consider `O=c1c2c(=NCCCN3CCCC3)cc3c(=O)n(CCCN4CCCC4)c(=O)c4c(NCCCN5CCCC5)cc(c(O)n1CCCN1CCCC1)c2c4-3`, for which the growth was -2.37% (active) with NCI-H23 lung; -26.3% (active) in the experiment with NCI-H226 lung; -29.5% (active) in the experiment on NCI-H322M lung; -13.7% (active) with HOP-62 NSCLC; -32.1% (active) with NCI-H460 lung; 0.433% (active) in the experiment with HOP-92 NSCLC. Further, the growth is 7.79% (active) with A549/ATCC NSCLC; -13.9% (active) in the experiment on 786-0 renal; -68.4% (active) with COLO 205 colon; -16.1% (active) in the experiment on DU-145 prostate; 6.04% (active) with K-562 leukemia; -9.58% (active) in the experiment on MDA-MB-231 breast. Besides, the growth with RXF 393 renal is -67.6% (active); in the experiment on SF-268 CNS it was -7.1% (active); with SF-295 CNS, -42.5% (active); with SF-539 CNS, -32.6% (active); with UACC-257 melanoma, -29.8% (active); in the experiment with M14 melanoma, -63.1% (active).

`COC(=O)CC1=C(c2ccc([N+](=O)[O-])cc2)CCC1=O`: the growth with NCI-H23 lung was 100%; in the experiment with NCI-H226 lung, 94%; with NCI-H322M lung it was 115%; with HOP-62 NSCLC, 102%; in the experiment on NCI-H460 lung, 103%; with HOP-92 NSCLC, 89.5%. Further, the growth is 94.7% in the experiment on A549/ATCC NSCLC; 104% with 786-0 renal; 98.2% in the experiment on COLO 205 colon; 101% in the experiment with DU-145 prostate; 98.7% in the experiment with K-562 leukemia; 102% with MDA-MB-231 breast. The growth with RXF 393 renal was 110%; with SF-268 CNS, 101%; with SF-295 CNS, 100%; in the experiment on SF-539 CNS it was 97%; with UACC-257 melanoma, 109%; in the experiment on M14 melanoma, 109%.

With `O=C1/C(=C\c2coc3ccccc3c2=O)c2ccccc2N1c1c(Cl)cccc1Cl`, the growth is 55.4% in the experiment on NCI-H23 lung; 90.7% with NCI-H226 lung; 73.7% with NCI-H322M lung; 68.2% in the experiment with HOP-62 NSCLC; 19% with NCI-H460 lung; 32.1% in the experiment with HOP-92 NSCLC. Moreover, the growth was 26.6% with A549/ATCC NSCLC; 27% in the experiment with 786-0 renal; 55.3% with COLO 205 colon; 24.6% with DU-145 prostate; 83.8% with MALME-3M melanoma; 60.5% in the experiment on MDA-MB-231 breast. In addition, the growth in the experiment with RXF 393 renal is 44.1%; with SF-268 CNS, 32%; with SF-295 CNS, -12% (active); in the experiment on SF-539 CNS it was 49.4%; in the experiment on UACC-257 melanoma, 61.2%; with M14 melanoma, 43.4%.

`CC1C(C)N(C(=O)CCl)c2ccccc2N1C(=O)CCl` (centres undefined): the growth is -61.1% (active) in the experiment with NCI-H23 lung; 13.7% in the experiment with NCI-H226 lung; 3.9% (active) in the experiment on NCI-H322M lung; -67.3% (active) in the experiment with HOP-62 NSCLC; -37.3% (active) in the experiment with NCI-H460 lung; -40.7% (active) with HOP-92 NSCLC. The growth with A549/ATCC NSCLC was 38.4%; in the experiment with 786-0 renal it was -55.1% (active); in the experiment with COLO 205 colon, -70.6% (active); in the experiment with DU-145 prostate, -94.9% (active); in the experiment with K-562 leukemia it was -0.205% (active); in the experiment with MDA-MB-231 breast, -53.8% (active). Besides, the growth in the experiment on RXF 393 renal was -53.9% (active); in the experiment with SF-268 CNS, -77.9% (active); in the experiment with SF-295 CNS, -66.7% (active); in the experiment with SF-539 CNS, -94.8% (active); with UACC-257 melanoma, -70.3% (active); in the experiment with M14 melanoma, -81.8% (active).

In the case of `COc1ccc(C2CC(c3ccc4c(c3)OCO4)=NN2C=O)cc1` (centres undefined), the growth is 100% in the experiment on NCI-H23 lung; 87.6% in the experiment on NCI-H226 lung; 107% in the experiment on NCI-H322M lung; 102% in the experiment on HOP-62 NSCLC; 102% with NCI-H460 lung; 89.2% in the experiment on HOP-92 NSCLC. For the same molecule, the growth is 95.8% with A549/ATCC NSCLC; 89.5% in the experiment with 786-0 renal; 115% with COLO 205 colon; 107% in the experiment on DU-145 prostate; 90.3% in the experiment on K-562 leukemia; 84.2% in the experiment with MDA-MB-231 breast. The growth in the experiment with RXF 393 renal is 100%; in the experiment with SF-268 CNS it was 108%; with SF-295 CNS it was 113%; with SF-539 CNS it was 98.8%; in the experiment on UACC-257 melanoma it was 110%; in the experiment with M14 melanoma, 102%.

Take `C(=C1c2ccccc2-c2ccccc21)c1ccccn1`: the growth in the experiment on NCI-H23 lung was 79.9%; in the experiment with NCI-H226 lung it was 99.6%; in the experiment on NCI-H322M lung, 89.1%; in the experiment on HOP-62 NSCLC, 71.7%; with NCI-H460 lung it was 83.8%; in the experiment with HOP-92 NSCLC it was 73.4%. In addition, the growth with A549/ATCC NSCLC was 63.7%; in the experiment on 786-0 renal, 87.2%; with COLO 205 colon, 84.9%; in the experiment on DU-145 prostate it was 106%; in the experiment with K-562 leukemia it was 19.6%; in the experiment on MDA-MB-231 breast, 62.2%. The growth in the experiment on RXF 393 renal is 80.6%; in the experiment on SF-268 CNS, 82.7%; with SF-295 CNS it was 71.3%; in the experiment with SF-539 CNS, 72.2%; with UACC-257 melanoma it was 91.1%; with M14 melanoma, 33.4%.

Take `Cn1cnc([N+](=O)[O-])c1Sc1nc(N)nc2nc[nH]c12`: the growth was 52.9% with NCI-H23 lung; 74.1% with NCI-H226 lung; 77.3% in the experiment with NCI-H322M lung; 22.8% in the experiment on HOP-62 NSCLC; 20.6% with NCI-H460 lung; -3.12% (active) with HOP-92 NSCLC. Besides, the growth was 14.6% in the experiment on 786-0 renal; 96.9% in the experiment on COLO 205 colon; 25.7% with DU-145 prostate; 4.56% (active) in the experiment on K-562 leukemia; 68.8% in the experiment with MALME-3M melanoma; 29.6% in the experiment on MDA-MB-231 breast. In addition, the growth in the experiment on RXF 393 renal was 44.8%; with SF-268 CNS, 29%; in the experiment on SF-295 CNS, -2.69% (active); in the experiment with SF-539 CNS, 16.4%; with UACC-257 melanoma, 45.3%; in the experiment on M14 melanoma it was 14.4%.

The record behind these values is PubChem BioAssay (NCI).
